# Source: PubChem BioAssay AID1159580 (chemical genetic matrix, 2015)
# “And” between values parts separate entries of the source, which are not always exact repeats. Equal entries are not always repeated. Out of some 5,500 compounds screened, about 2,000 (36%) were called active. Not shown: some 18% with an inconclusive outcome. This is one part of the list. Values without a mark were called inactive. Rule as the data show it: active = normalized growth mostly below about 0.91 (no sharp cut-off); inconclusive = no clear call, values can overlap the other calls; inactive = mostly above about 0.92.
# Experiment: chemical genetic growth profiling, strain panel (AID 1159580);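 also: tested at 20 µM; growth read once vehicle control cultures reached saturation at 30 °C; 1 = growth at the plate median or of vehicle wells; lower values mean less growth of the strain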
# Conditions: S. cerevisiae deletion strains, growth OD
structure (smiles),measurement,setting,value
CC(=O)O[C@@H]1CC[C@@]2(C)C(CC[C@]3(C)C2CC=C2C4CC(C)(C)CC[C@]4(C(=O)O)CC[C@]23C)C1(C)C (stereo partly drawn),normalized growth,"locus YAL021C, strain ccr4, hits give low values",0.949
same,normalized growth,"locus YAL026C, strain drs2, hits give low values",0.957
same,normalized growth,"locus YAL030W, strain snc1, hits give low values",0.98
same,normalized growth,"locus YBL061C, strain skt5, hits give low values",0.955
same,normalized growth,"locus YBR009C, strain hhf1, hits give low values",1.01
same,normalized growth,"locus YBR021W, strain FUR4, hits give low values",1
same,normalized growth,"locus YBR023C, strain chs3, hits give low values",0.918
same,normalized growth,"locus YBR171W, strain sec66, hits give low values",1
same,normalized growth,"locus YBR229C, strain ROT2, hits give low values",0.992
same,normalized growth,"locus YBR231C, strain swc5, hits give low values",0.913
same,normalized growth,"locus YBR279W, strain paf1, hits give low values",0.982
same,normalized growth,"locus YCL011C, strain gbp2, hits give low values",0.965
same,normalized growth,"locus YCL016C, strain dcc1, hits give low values",0.96
same,normalized growth,"locus YCL029C, strain bik1, hits give low values",0.996
same,normalized growth,"locus YCL061C, strain MRC1, hits give low values",1
same,normalized growth,"locus YCL069W, strain vba3, hits give low values",1.01
same,normalized growth,"locus YCR088W, strain abp1, hits give low values",1.01
same,normalized growth,"locus YDL005C, strain med2, hits give low values",0.99
same,normalized growth,"locus YDL035C, strain GPR1, hits give low values",1.05
same,normalized growth,"locus YDL040C, strain nat1, hits give low values",1
same,normalized growth,"locus YDL074C, strain BRE1, hits give low values",1.07
same,normalized growth,"locus YDL101C, strain DUN1, hits give low values",0.975
same,normalized growth,"locus YDL134C, strain PPH21, hits give low values",0.974
same,normalized growth,"locus YDL185W, strain tfp1, hits give low values",0.976
same,normalized growth,"locus YDL192W, strain arf1, hits give low values",1.01
same,normalized growth,"locus YDR001C, strain nth1, hits give low values",1.01
same,normalized growth,"locus YDR069C, strain doa4, hits give low values",0.84 (active)
same,normalized growth,"locus YDR101C, strain arx1, hits give low values",1.02
same,normalized growth,"locus YDR137W, strain rgp1, hits give low values",1.02
same,normalized growth,"locus YDR159W, strain sac3, hits give low values",1.03
same,normalized growth,"locus YDR162C, strain NBP2, hits give low values",1.03
same,normalized growth,"locus YDR195W, strain ref2",1.04
same,normalized growth,"locus YDR297W, strain sur2, hits give low values",0.939
same,normalized growth,"locus YDR318W, strain mcm21, hits give low values",1.01
same,normalized growth,"locus YDR334W, strain swr1, hits give low values",0.985
same,normalized growth,"locus YDR335W, strain msn5, hits give low values",0.957
same,normalized growth,"locus YDR388W, hits give low values",0.983
same,normalized growth,"locus YDR392W, strain spt3, hits give low values",0.95
same,normalized growth,"locus YDR502C, strain sam2, hits give low values",0.978
same,normalized growth,"locus YEL003W, strain gim4, hits give low values",0.976
same,normalized growth,"locus YEL037C, strain rad23, hits give low values",0.99
same,normalized growth,"locus YEL061C, strain CIN8 (second series), hits give low values",1.01
same,normalized growth,"locus YEL061C, strain CIN8, hits give low values",1
same,normalized growth,"locus YER015W, strain faa2, hits give low values",0.936
same,normalized growth,"locus YER016W, strain bim1, hits give low values",0.965
same,normalized growth,"locus YER110C, hits give low values",0.976
same,normalized growth,"locus YER111C, strain swi4, hits give low values",0.96
same,normalized growth,"locus YER155C, strain BEM2 (second series), hits give low values",0.964
same,normalized growth,"locus YER155C, strain BEM2, hits give low values",0.985
same,normalized growth,"locus YER167W, strain BCK2, hits give low values",1.01
same,normalized growth,"locus YFR010W, strain ubp6, hits give low values",0.949
same,normalized growth,"locus YGL078C, strain dbp3, hits give low values",0.977
same,normalized growth,"locus YGL086W, strain mad1, hits give low values",1.04
same,normalized growth,"locus YGL167C, strain pmr1, hits give low values",0.986
same,normalized growth,"locus YGL173C, strain kem1, hits give low values",0.902 (active)
same,normalized growth,"locus YGL227W, strain vid30, hits give low values",1.01
same,normalized growth,"locus YGL240W, strain doc1, hits give low values",1.08
same,normalized growth,"locus YGL248W, strain PDE1, hits give low values",0.998
same,normalized growth,"locus YGL253W, strain hxk2, hits give low values",0.984
same,normalized growth,"locus YGR135W, strain pre9, hits give low values",0.954
same,normalized growth,"locus YGR229C, strain SMI1, hits give low values",0.988
same,normalized growth,"locus YGR252W, strain gcn5, hits give low values",0.982
same,normalized growth,"locus YHR013C, strain ard1, hits give low values",0.933
same,normalized growth,"locus YHR027C, strain rpn1, hits give low values",0.913 (active)
same,normalized growth,"locus YHR030C, strain SLT2, hits give low values",0.983
same,normalized growth,"locus YHR079C, strain IRE1 (second series), hits give low values",0.983
same,normalized growth,"locus YHR079C, strain IRE1, hits give low values",0.974
same,normalized growth,"locus YHR094C, strain hxt1, hits give low values",0.987
same,normalized growth,"locus YHR129C, strain ARP1, hits give low values",0.995
same,normalized growth,"locus YHR142W, strain chs7, hits give low values",0.958
same,normalized growth,"locus YHR200W, strain rpn10, hits give low values",0.987
same,normalized growth,"locus YIL066C, strain RNR3, hits give low values",1.03
same,normalized growth,"locus YIL073C, strain SPO22, hits give low values",1.01
same,normalized growth,"locus YIL125W, strain kgd1, hits give low values",0.999
same,normalized growth,"locus YIR030C, strain dcg1, hits give low values",0.985
same,normalized growth,"locus YJL092W, strain hpr5, hits give low values",1.01
same,normalized growth,"locus YJL095W, strain BCK1 (second series), hits give low values",0.966
same,normalized growth,"locus YJL095W, strain BCK1, hits give low values",1.01 and 0.986
same,normalized growth,"locus YJL115W, strain asf1, hits give low values",1.01
same,normalized growth,"locus YJL129C, strain trk1, hits give low values",1.02
same,normalized growth,"locus YJL134W, strain LCB3, hits give low values",0.996
same,normalized growth,"locus YJL154C, strain vps35, hits give low values",1.03
same,normalized growth,"locus YJL164C, strain tpk1, hits give low values",0.927
same,normalized growth,"locus YJL166W, strain qcr8, hits give low values",0.953
same,normalized growth,"locus YJL168C, strain set2, hits give low values",0.987
same,normalized growth,"locus YJL187C, strain SWE1 (second series), hits give low values",0.976
same,normalized growth,"locus YJR043C, strain POL32, hits give low values",1.06
same,normalized growth,"locus YJR066W, strain TOR1, hits give low values",0.882
same,normalized growth,"locus YKL009W, strain mrt4, hits give low values",1.03
same,normalized growth,"locus YKL068W, hits give low values",1.02
same,normalized growth,"locus YKL085W, strain MDH1 (second series), hits give low values",1.04
same,normalized growth,"locus YKL085W, strain MDH1, hits give low values",1.04
same,normalized growth,"locus YKL160W, strain elf1, hits give low values",0.954
same,normalized growth,"locus YKL190W, strain CNB1, hits give low values",1.03
same,normalized growth,"locus YKR001C, strain vps1, hits give low values",1
same,normalized growth,"locus YKR026C, strain gcn3, hits give low values",1.01
same,normalized growth,"locus YKR091W, strain srl3, hits give low values",1
same,normalized growth,"locus YLL001W, strain dnm1, hits give low values",1.01
same,normalized growth,"locus YLL026W, hits give low values",1
same,normalized growth,"locus YLL041C, strain sdh2, hits give low values",0.996
same,normalized growth,"locus YLR027C, strain aat2, hits give low values",0.981
same,normalized growth,"locus YLR039C, strain RIC1, hits give low values",1.1
same,normalized growth,"locus YLR058C, strain SHM2, hits give low values",0.989
same,normalized growth,"locus YLR102C, strain apc9, hits give low values",0.981
same,normalized growth,"locus YLR113W, strain HOG1, hits give low values",0.975
same,normalized growth,"locus YLR221C, strain rsa3, hits give low values",0.954
same,normalized growth,"locus YLR258W, strain gsy2, hits give low values",0.98
same,normalized growth,"locus YLR262C, strain YPT6 (second series), hits give low values",0.886
same,normalized growth,"locus YLR262C, strain YPT6, hits give low values",1.14
same,normalized growth,"locus YLR268W, strain sec22, hits give low values",1.01
same,normalized growth,"locus YLR320W, strain mms22, hits give low values",0.968
same,normalized growth,"locus YLR330W, strain CHS5, hits give low values",1
same,normalized growth,"locus YLR342W, strain FKS1 (second series), hits give low values",1.05
same,normalized growth,"locus YLR342W, strain FKS1, hits give low values",0.919
same,normalized growth,"locus YLR357W, strain rsc2, hits give low values",0.893
same,normalized growth,"locus YLR370C, strain arc18, hits give low values",0.957
same,normalized growth,"locus YLR371W, strain rom2, hits give low values",0.991
same,normalized growth,"locus YLR384C, strain iki3, hits give low values",0.981
same,normalized growth,"locus YLR418C, strain cdc73, hits give low values",0.984
same,normalized growth,"locus YML016C, strain PPZ1, hits give low values",0.99
same,normalized growth,"locus YML032C, strain rad52, hits give low values",1.01
same,normalized growth,"locus YML120C, strain ndi1, hits give low values",0.999
same,normalized growth,"locus YML124C, strain tub3, hits give low values",0.99
same,normalized growth,"locus YMR058W, strain fet3, hits give low values",0.655 (active)
same,normalized growth,"locus YMR078C, strain ctf18, hits give low values",0.977
same,normalized growth,"locus YMR125W, strain sto1, hits give low values",1.01
same,normalized growth,"locus YMR129W, hits give low values",1.01
same,normalized growth,"locus YMR205C, strain PFK2, hits give low values",0.991
same,normalized growth,"locus YMR223W, strain ubp8, hits give low values",0.985
same,normalized growth,"locus YMR231W, strain pep5, hits give low values",0.99
same,normalized growth,"locus YMR263W, strain SAP30, hits give low values",0.985
same,normalized growth,"locus YMR307W, strain GAS1, hits give low values",0.985
same,normalized growth,"locus YNL067W, strain RPL9B, hits give low values",0.973
same,normalized growth,"locus YNL071W, strain lat1, hits give low values",1.02
same,normalized growth,"locus YNL153C, strain GIM3, hits give low values",0.988
same,normalized growth,"locus YNL183C, strain NPR1, hits give low values",0.914
same,normalized growth,"locus YNL209W, strain ssb2, hits give low values",0.793 (active)
same,normalized growth,"locus YNL233W, strain BNI4, hits give low values",0.991
same,normalized growth,"locus YNL248C, strain rpa49, hits give low values",1.03
same,normalized growth,"locus YNL250W, strain rad50, hits give low values",0.959
same,normalized growth,"locus YNL271C, strain bni1, hits give low values",0.981
same,normalized growth,"locus YNL298W, strain CLA4, hits give low values",0.995
same,normalized growth,"locus YNL307C, strain MCK1, hits give low values",0.985
same,normalized growth,"locus YNL322C, strain KRE1 (second series), hits give low values",0.988
same,normalized growth,"locus YNR049C, strain mso1, hits give low values",1.01
same,normalized growth,"locus YNR052C, strain pop2, hits give low values",0.985
same,normalized growth,"locus YOL012C, strain htz1",0.851
same,normalized growth,"locus YOL147C, strain pex11, hits give low values",1.01
same,normalized growth,"locus YOR001W, strain rrp6, hits give low values",1.02
same,normalized growth,"locus YOR061W, strain CKA2, hits give low values",1.04
same,normalized growth,"locus YOR069W, strain VPS5, hits give low values",0.989
same,normalized growth,"locus YOR070C, strain gyp1, hits give low values",0.986
same,normalized growth,"locus YOR080W, strain dia2, hits give low values",1
same,normalized growth,"locus YOR083W, strain WHI5, hits give low values",0.968
same,normalized growth,"locus YOR106W, strain vam3, hits give low values",0.852 (active)
same,normalized growth,"locus YOR136W, strain idh2, hits give low values",0.979
same,normalized growth,"locus YOR144C, strain elg1, hits give low values",0.981
same,normalized growth,"locus YOR184W, strain ser1, hits give low values",1.05
same,normalized growth,"locus YOR231W, strain MKK1, hits give low values",0.966
same,normalized growth,"locus YOR265W, strain rbl2, hits give low values",0.984
same,normalized growth,"locus YOR270C, strain vph1, hits give low values",0.946
same,normalized growth,"locus YOR290C, strain snf2, hits give low values",0.983
same,normalized growth,"locus YOR316C, strain cot1, hits give low values",0.98
same,normalized growth,"locus YPL051W, strain arl3, hits give low values",0.833 (active)
same,normalized growth,"locus YPL078C, strain atp4, hits give low values",0.992
same,normalized growth,"locus YPL106C, strain sse1, hits give low values",0.923
same,normalized growth,"locus YPL240C, strain hsp82, hits give low values",0.985
same,normalized growth,"locus YPL256C, strain CLN2, hits give low values",0.982
same,normalized growth,"locus YPR119W, strain clb2, hits give low values",0.981
same,normalized growth,"locus YPR141C, strain kar3, hits give low values",0.982
same,normalized growth,"locus YPR163C, strain tif3, hits give low values",0.991
same,normalized growth,"locus YPR167C, strain met16, hits give low values",0.987
same,normalized growth,"strain wtn01, hits give low values",1.03
